This is an account of results in PubChem BioAssay.

Assay [1] can be described thus: E. coli DRC41 culture turbidity changes, primary screen, E. coli filamentation inducer project, strain DRC41, OD650, 48 h (AID 1152).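 Note: E. coli MC1000 strain DRC41 lacking acrAB efflux pump and sulA.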 The conditions noted are these: E. coli DRC41 (acrAB sulA), higher = more signal, called active from +8 up or from −8 down.
Assay [2] can be described thus: small-molecule binders of probe aLefty1, primary screen, biochemical, small-molecule microarray, 635/667 nm fluorescence (AID 1153).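 Note: score merges spot fluorescence with signal-to-noise ratio from the scanned slide images.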 The conditions noted are these: higher = more signal.
A short description of assay [3]: PSAC antagonists in infected red cells, primary screen, cell-based, P. falciparum Indochina, OD700, 1 h (AID 1154). As to conditions: P. falciparum Indochina infected RBC osmotic lysis, higher = more signal, called active from +8 up or from −8 down.
Assay [4] can be described thus: PSAC antagonists in infected red cells, primary screen, cell-based, P. falciparum Indochina, OD700, 2 h (AID 1155).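 Note: lysis reports solute entry through the parasite surface anion channel PSAC; channel blockers reduce lysis of infected cells.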 As to conditions: P. falciparum Indochina infected erythrocytes, osmotic lysis OD700; higher = more signal, called active from +8 up or from −8 down.
A short description of assay [5]: osmotic lysis modulators in infected erythrocytes, primary screen, PSAC antagonist project, cell-based, P. falciparum Indochina, OD700, 3 h (AID 1156). As to conditions: higher = more signal, called active from +8 up or from −8 down.
Assay [6] is described as follows: PSAC antagonists in infected red cells, primary screen, cell-based, P. falciparum Indochina, OD700, 18 h (AID 1157). As to conditions: P. falciparum Indochina infected erythrocytes, osmotic lysis OD700, 18 h; higher = more signal, called active from +8 up or from −8 down.
Assay [7] is described as follows: modulators of S6 phosphorylation in cells, primary screen, cell-based, A549, cytoblot, luminescence, serum-stimulated (AID 1158).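 Note: serum-stimulated A549 lung adenocarcinoma cells; signal is phosphorylated S6 detected by cytoblot immunostaining with HRP secondary.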 The conditions noted are these: A549 phospho-S6 cytoblot, 5 h, higher = more signal.
Assay [8] concerns the target NADPH oxidase 2 (Homo sapiens) (UniProt P04839). Briefly: NOX2-dependent H2O2 signal modulators, primary screen, NOX inhibitor project, cell-based, HEK293-NOX2, PMA-stimulated, Amplex Red fluorescence (AID 1159). Note: test concentration not given here. The conditions noted are these: 45 min, higher = more signal, called active from +8 up or from −8 down.
Assay [9] deals with NADPH oxidase 4 (Homo sapiens) (UniProt Q9NPH5). Briefly: NOX4-dependent H2O2 signal modulators, primary screen, NOX inhibitor project, cell-based, HEK293-NOX4, tetracycline-induced, Amplex Red fluorescence (AID 1160). The conditions noted are these: 45 min, higher = more signal, called active from +8 up or from −8 down.
Sequence of NADPH oxidase 4 (Homo sapiens) (Q9NPH5 whole entry, looked up): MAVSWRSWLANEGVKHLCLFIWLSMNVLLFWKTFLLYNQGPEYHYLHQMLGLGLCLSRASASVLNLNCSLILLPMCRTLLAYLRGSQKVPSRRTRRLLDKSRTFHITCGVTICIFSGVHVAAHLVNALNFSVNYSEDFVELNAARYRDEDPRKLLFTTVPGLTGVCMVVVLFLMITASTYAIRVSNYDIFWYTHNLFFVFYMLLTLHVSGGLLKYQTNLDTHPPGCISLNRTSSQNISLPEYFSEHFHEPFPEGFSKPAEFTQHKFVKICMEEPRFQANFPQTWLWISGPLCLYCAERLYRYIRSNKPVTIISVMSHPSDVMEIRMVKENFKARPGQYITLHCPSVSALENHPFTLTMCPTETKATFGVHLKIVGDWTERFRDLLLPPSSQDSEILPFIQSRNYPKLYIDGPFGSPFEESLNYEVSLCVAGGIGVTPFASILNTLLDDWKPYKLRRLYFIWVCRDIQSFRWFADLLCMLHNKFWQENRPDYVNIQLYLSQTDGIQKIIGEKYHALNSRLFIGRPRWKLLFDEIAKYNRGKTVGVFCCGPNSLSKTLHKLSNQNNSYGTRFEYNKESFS
Assay [10] has as its target NADPH oxidase 5 (Homo sapiens) (UniProt Q96PH1). Briefly: NOX5-dependent H2O2 signal modulators, primary screen, NOX inhibitor project, cell-based, HEK293-NOX5, Amplex Red fluorescence (AID 1161). As to conditions: HEK293-NOX5, ionomycin, 45 min, higher = more signal.
Assay [11] in a line: A549 cell viability effects, profiling panel, calcein-AM fluorescence, 48 h, basal (AID 1162). Note: test concentration not given here. As to conditions: higher = more signal.
A short description of assay [12]: adipocyte viability effects, profiling panel, cell-based, 3T3-L1 adipocytes, calcein-AM fluorescence, 48 h, basal (AID 1163). Note: test concentration not given here. As to conditions: 3T3-L1 adipocytes viability, higher = more signal.
A short description of assay [13]: HepG2 cell viability effects, profiling panel, calcein-AM fluorescence, 48 h, basal (AID 1164). Note: test concentration not given here. As to conditions: higher = more signal.
The nature of assay [14]: MM1S cell viability effects, profiling panel, calcein-AM fluorescence, 48 h, basal (AID 1165).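 Note: viability of MM1S multiple myeloma cells under basal unstimulated conditions; test concentration not given here.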 The conditions noted are these: higher = more signal.
Assay [15] is described as follows: basal RPMI8226 viability, no added stimulus, profiling panel, cell-based, calcein-AM fluorescence, 48 h, PK04 Diversity Set (AID 1166).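 Note: cells grown under basal conditions without added stimulus; test concentration not given here.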 The conditions noted are these: RPMI8226 myeloma viability, higher = more signal.
Assay [16] in a line: basal HepG2 mitochondrial membrane potential changes, profiling panel, cell-based, JC-1 fluorescence, 24 h, 100 nL compound (AID 1167). Note: test concentration not given here. As to conditions: higher = more signal.
A short description of assay [17]: basal 3T3-L1 adipocyte mitochondrial potential changes, profiling panel, cell-based, JC-1 fluorescence, 3T3-L1 adipocytes, 24 h, 100 nL compound (AID 1168). Note: test concentration not given here. The conditions noted are these: JC-1 mitochondrial fluorescence, higher = more signal, called active from +8 up or from −8 down.
Assay [18] in a line: basal RPMI8226 mitochondrial membrane potential changes, profiling panel, cell-based, JC-1 fluorescence, 24 h, 100 nL compound (AID 1169). Note: test concentration not given here. As to conditions: RPMI8226 myeloma, JC-1 mitochondrial potential fluorescence, higher = more signal.
Assay [19] is described as follows: basal MM1S mitochondrial membrane potential changes, profiling panel, cell-based, JC-1 fluorescence, 24 h, 100 nL compound (AID 1170). Note: test concentration not given here. The conditions noted are these: higher = more signal.
Assay [20] can be described thus: A549 lung cancer cell viability effects, profiling panel, resazurin fluorescence, 24 h, PK04 Diversity Set (AID 1171). Note: test concentration not given here. As to conditions: higher = more signal, called active from +8 up or from −8 down. Background: Alamar Blue is a resazurin reagent that responds to reducing activity.

Calls of active or inactive are those of the source.

Sequence of NADPH oxidase 2 (Homo sapiens) (P04839 whole entry, looked up): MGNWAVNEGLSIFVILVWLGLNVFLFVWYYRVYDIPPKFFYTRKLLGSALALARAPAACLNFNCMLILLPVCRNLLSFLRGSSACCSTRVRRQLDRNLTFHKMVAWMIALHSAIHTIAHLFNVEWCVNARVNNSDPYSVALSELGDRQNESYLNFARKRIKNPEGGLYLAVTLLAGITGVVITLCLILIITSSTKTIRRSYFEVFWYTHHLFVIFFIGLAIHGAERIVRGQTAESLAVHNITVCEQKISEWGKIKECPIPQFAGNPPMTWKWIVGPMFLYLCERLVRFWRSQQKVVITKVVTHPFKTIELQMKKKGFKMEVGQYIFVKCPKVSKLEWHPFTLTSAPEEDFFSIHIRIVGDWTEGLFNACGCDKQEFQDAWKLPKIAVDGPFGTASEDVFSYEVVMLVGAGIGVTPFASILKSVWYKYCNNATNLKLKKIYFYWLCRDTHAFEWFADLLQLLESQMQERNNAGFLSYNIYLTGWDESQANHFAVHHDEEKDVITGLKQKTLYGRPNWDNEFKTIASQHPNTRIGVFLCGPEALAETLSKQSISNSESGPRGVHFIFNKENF
Sequence of NADPH oxidase 5 (Homo sapiens) (Q96PH1 whole entry, looked up): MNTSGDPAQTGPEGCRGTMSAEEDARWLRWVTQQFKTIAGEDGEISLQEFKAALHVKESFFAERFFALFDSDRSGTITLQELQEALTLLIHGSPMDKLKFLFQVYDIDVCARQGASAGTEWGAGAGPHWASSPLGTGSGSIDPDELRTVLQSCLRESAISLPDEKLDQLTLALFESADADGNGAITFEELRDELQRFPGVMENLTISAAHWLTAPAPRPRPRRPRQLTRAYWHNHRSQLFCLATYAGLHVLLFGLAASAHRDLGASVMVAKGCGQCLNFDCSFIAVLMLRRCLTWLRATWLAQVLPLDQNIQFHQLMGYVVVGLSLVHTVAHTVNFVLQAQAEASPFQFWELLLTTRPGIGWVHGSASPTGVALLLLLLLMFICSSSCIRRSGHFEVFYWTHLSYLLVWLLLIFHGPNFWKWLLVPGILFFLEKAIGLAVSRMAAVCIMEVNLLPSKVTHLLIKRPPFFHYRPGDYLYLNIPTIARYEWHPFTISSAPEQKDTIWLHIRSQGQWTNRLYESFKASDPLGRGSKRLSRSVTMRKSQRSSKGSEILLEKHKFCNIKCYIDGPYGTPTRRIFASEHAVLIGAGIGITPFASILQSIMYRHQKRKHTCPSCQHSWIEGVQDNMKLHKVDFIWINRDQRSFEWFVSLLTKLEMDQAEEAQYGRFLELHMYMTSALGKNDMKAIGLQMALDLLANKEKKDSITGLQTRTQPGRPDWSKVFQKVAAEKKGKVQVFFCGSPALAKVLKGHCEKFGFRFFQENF

Take `COc1ccc([Si](C)(C)[C@@H]2[C@@H](CCO)O[C@]3(C(=O)N(Cc4ccc(N5C(=O)c6cccc7cccc5c67)cc4)c4ccccc43)[C@H]2C)cc1`: the z-score is 0.317 (inactive) in assay [1]; 3.28 (inactive) in assay [3]; 3.22 (inactive) in [4]; 0.146 (inactive) in [5]; 2.22 (inactive) in assay [6]; -0.511 in [7]. In addition, the z-score in [8] was 0.806 (inactive); in assay [9], 0.417 (inactive); in [10], 2.96; in assay [11] it was -0.35; in assay [12] it was -0.903; in assay [13], -3.63. Further, the z-score was -1.6 in assay [14]; -4.12 in [15]; 0.00779 in assay [16]; 1.89 (inactive) in [17]; -1.11 in [18]; -1.15 in assay [19]. The z-score in [20] was -1.43 (inactive). Moreover, the composite z-score in assay [2] is 0.0355.
`CC(C)C(O)C1C=CC2C(=O)N(C)C(=O)C2N1N1CCCCC1` (stereo not given): the z-score in assay [1] is -1.77 (inactive); in assay [3], 0.193 (inactive); in assay [4], 1.22 (inactive); in assay [5], 0.0667 (inactive); in assay [6], 1 (inactive); in assay [7], -0.87. For the same molecule, the z-score is -0.569 (inactive) in assay [8]; -0.278 (inactive) in assay [9]; -1.52 in assay [10]; 0.553 in assay [11]; -0.0255 in assay [12]; -0.306 in [13]. Also, the z-score in [14] is -0.602; in [15] it was -1.34; in assay [16], -0.778; in [17], -0.307 (inactive); in [18], 0.643; in assay [19], -0.189. Further, in assay [20], the z-score is -0.153 (inactive). In addition, the composite z-score in assay [2] came out at 0.134.
For the molecule `CCN(CC)c1ccc(N2CC=CC34O[C@@H]5/C=C\CCCOC(=O)C5[C@H]3C(=O)N(CCCO)[C@@H]4C2=O)cc1` (stereo not given in full), the z-score in [1] was -0.522 (inactive); in assay [3], 1.78 (inactive); in assay [4] it was 0.225 (inactive); in assay [5], -0.462 (inactive); in [6], 0.308 (inactive); in assay [7], -0.219. Further, the z-score in assay [8] was 0.024 (inactive); in assay [9] it was 0.558 (inactive); in [10], 0.931; in assay [11], -0.13; in [12] it was 0.275; in assay [13], 0.616. In addition, the z-score in assay [14] is 0.794; in [15], -0.0911; in assay [16], 0.472; in assay [17], -0.546 (inactive); in [18] it was -0.0632; in assay [19], 0.918. In assay [20], the z-score is 0.876 (inactive). This molecule had a composite z-score in assay [2] of 0.235.
As for `CC(C)[C@H]1COC(=O)N1C(=O)[C@H]1[C@@H](c2ccccc2)N(c2ccccc2)O[C@@H]1C`, the z-score in assay [1] is 1.46 (inactive); in assay [3] it was 0.744 (inactive); in assay [4], 0.233 (inactive); in assay [5], -0.648 (inactive); in [6], 0.206 (inactive); in assay [7], 0.958. For the same molecule, the z-score in assay [8] is -0.515 (inactive); in [9], -0.138 (inactive); in [10] it was -2.5; in assay [11] it was 0.198; in assay [12], 0.343; in [13] it was 0.612. Further, the z-score is -0.357 in [14]; 0.133 in assay [15]; 0.941 in assay [16]; 0.997 (inactive) in [17]; -0.361 in assay [18]; -1.46 in assay [19]. The z-score in [20] was 1.72 (inactive). The same molecule returned a composite z-score in assay [2] of -0.147.
As to `CO[C@H]1O[C@H](CO)[C@@H](OC(=O)Nc2ccc(C(F)(F)F)cc2)[C@H](OC(=O)Nc2ccccc2)[C@@H]1OC(=O)Nc1ccccc1`, the z-score is -0.744 (inactive) in assay [1]; 7.34 (inactive) in assay [3]; 1.01 (inactive) in assay [4]; -0.886 (inactive) in assay [5]; 0.863 (inactive) in assay [6]; -0.143 in assay [7]. Also, the z-score in assay [8] was 0.179 (inactive); in assay [9], -0.513 (inactive); in assay [10] it was -0.468; in assay [11], -0.902; in assay [12], -0.133; in [13], -1.28. For the same molecule, the z-score in assay [14] is -2.72; in assay [15] it was -2.84; in [16], -0.901; in [17], -1.47 (inactive); in assay [18], -0.828; in [19], 0.469. In assay [20], the z-score is -0.0537 (inactive). Moreover, the composite z-score in [2] is -0.407.
`Cc1ccc(N2C(=O)c3ccccc3[C@](C)(C(=O)NCCN3CCOCC3)[C@@H]2c2ccc(CO)cc2)nc1`: the z-score in assay [1] is -0.285 (inactive); in assay [3] it was 1.12 (inactive); in [4], 0.645 (inactive); in assay [5], 2.69 (inactive); in assay [6], 0.178 (inactive); in [7], -0.113. Besides, the z-score is 1.86 (inactive) in [8]; 0.236 (inactive) in [9]; 0.286 in assay [10]; -0.68 in assay [11]; 0.994 in assay [12]; -0.808 in [13]. In addition, the z-score in assay [14] is 0.839; in [15], -1.49; in assay [16], 0.144; in [17], -0.674 (inactive); in assay [18] it was -0.628; in assay [19], 0.0375. For the same molecule, the z-score in assay [20] is 0.667 (inactive). In [2], this molecule displayed a composite z-score of -0.229.
For `COc1ccc(CCNC(=O)[C@@]2(C)c3ccccc3C(=O)N(Cc3ccccc3)[C@H]2c2ccc(CO)cc2)cc1`, the z-score in assay [1] was 1.09 (inactive); in assay [3], 6.03 (inactive); in [4] it was 0.219 (inactive); in assay [5], 0.474 (inactive); in assay [6], -0.73 (inactive); in assay [7], 2.24. Also, the z-score was -3.58 (inactive) in [8]; -3.9 (inactive) in [9]; -4.78 in assay [10]; -0.973 in assay [11]; 0.456 in [12]; -0.833 in [13]. Moreover, the z-score is -0.886 in assay [14]; -2.55 in assay [15]; 1.05 in assay [16]; -0.965 (inactive) in assay [17]; -0.0556 in assay [18]; -0.986 in assay [19]. The z-score in [20] is 2.17 (inactive). In addition, in [2], the composite z-score is 0.187.
`CCOC1=C2C(c3ccc(C)cc3)N(S(=O)(=O)c3ccc(C)cc3)CC2n2c(=O)n(-c3ccccc3)c(=O)n2C1` (stereo not given): the z-score is -0.346 (inactive) in assay [1]; 1.08 (inactive) in assay [3]; 1.32 (inactive) in assay [4]; 0.458 (inactive) in [5]; 0.807 (inactive) in assay [6]; -0.0263 in assay [7]. Also, the z-score in [8] was 1.22 (inactive); in assay [9] it was 0.965 (inactive); in assay [10], 0.536; in assay [11], -0.943; in [12], -0.334; in [13] it was -0.422. Moreover, the z-score was -0.255 in [14]; -0.546 in assay [15]; 1.53 in assay [16]; 0.497 (inactive) in assay [17]; 0.709 in [18]; -1.03 in assay [19]. For the same molecule, the z-score in assay [20] was -0.629 (inactive). In [2], this molecule showed a composite z-score of 0.175.
As to `CN(C)CCCN1C(=O)[C@@]2(c3ccc([N+](=O)[O-])cc3)CC(=O)N(C3CCCCC3)[C@@H]2c2ccc(CO)cc21`, the z-score in assay [1] is 0.493 (inactive); in [3] it was -0.275 (inactive); in assay [4], -0.249 (inactive); in [5] it was -1.12 (inactive); in assay [6], -1.73 (inactive); in assay [7], 0.759. In addition, the z-score was -0.209 (inactive) in [8]; 0.632 (inactive) in [9]; 0.56 in assay [10]; -0.397 in assay [11]; 0.962 in [12]; -0.816 in assay [13]. Besides, the z-score in [14] was -0.0337; in assay [15], 0.505; in assay [16], 0.446; in assay [17] it was -0.274 (inactive); in [18], 0.764; in assay [19], -0.725. Further, in assay [20], the z-score was 0.572 (inactive). This molecule came in with a composite z-score in assay [2] of 0.412.
